Source: PubChem (several laboratories)
Mtb FBA inh – inhibitors of M. tuberculosis fructose-bisphosphate aldolase; inhibition, % at 1 µM; P9WQA3; 360,000 tested, 2.3% active; AID 588726; purified M. tuberculosis FBA, fluorescence read-out; in the data active = inhibition above about 27%;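 also: 0% = vehicle and 100% = reference inhibitor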
Target sequence (P9WQA3 whole entry, looked up): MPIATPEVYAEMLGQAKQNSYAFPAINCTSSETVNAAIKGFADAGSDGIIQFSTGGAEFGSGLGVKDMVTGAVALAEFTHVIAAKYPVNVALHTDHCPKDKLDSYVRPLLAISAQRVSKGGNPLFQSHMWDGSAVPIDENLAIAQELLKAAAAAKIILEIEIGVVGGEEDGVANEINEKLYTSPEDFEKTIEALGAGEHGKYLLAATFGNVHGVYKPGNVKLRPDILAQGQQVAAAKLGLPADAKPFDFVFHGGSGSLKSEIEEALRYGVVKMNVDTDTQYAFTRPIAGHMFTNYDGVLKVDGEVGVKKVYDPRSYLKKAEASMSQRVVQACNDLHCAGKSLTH
BioA inh-1 – blocks M. tuberculosis BioA enzyme activity. inhibition, % at 9.99 µM. 360,000 tested, 0.096% active. purified M. tuberculosis BioA enzyme, plate reader; in the data active = inhibition above about 40%
GDH-TPI counter – inhibits GDH-TPI coupling enzymes, artifact for Mtb FBA screen; GDH-TPI coupled enzyme counterscreen, NADH absorbance; inhibition, % at 4.8 µM; 360,000 tested, 1.2% active; in the data active = inhibition above about 30%;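 also: 0% = DMSO wells and 100% = wells lacking the enzyme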
3CLpro inhibitor – SARS-CoV 3CLpro protease inhibition | recombinant SARS-CoV 3CLpro, quenched FRET peptide cleavage | inhibition, % at 6 µM | 290,000 tested, 0.14% active; in the data active = inhibition above about 12%
FadD28 binding – blocks FadD28 binding to the bisubstrate probe; fluorescence polarization; AID 588549; inhibition, % at 12.5 µM; 360,000 tested, 0.22% active; in the data active = inhibition above about 8.5%, passing the limit was not always enough
BioA inh-2 – Mtb BioA enzyme inhibition. shares compounds with BioA inh-1. purified BioA enzyme, plate reader, dose response. max activity, %. 310 tested, under 10 active. AID 651679;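 also: top concentration of the dilution series was 10 µM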
HepG2 tox 2 – HepG2 viability loss; shares compounds with BioA inh-1; HepG2 cytotoxicity, plate reader; max activity, %; 310 tested, under 10 active
3T3 cytotox 5 – NIH3T3 viability loss; activity change, negative = cytotoxicity, % at 26 µM; AID 651900; NIH3T3 cytotoxicity, plate reader; 310 tested, under 10 active; shares compounds with BioA inh-1
An asterisk follows results filed as active; i = inactive; ? = inconclusive; · = not tested or not shown; [ ] = remark or other dose. An excerpt weighted towards active compounds, which were near 3.1% of everything screened. Unless noted, no rule for the calls is given here.

SMILES | Mtb FBA inh | BioA inh-1 | GDH-TPI counter | 3CLpro inhibitor | FadD28 binding | BioA inh-2 | HepG2 tox 2 | 3T3 cytotox 5
CCCCn1nc2cc(C(=O)NCCCCc3ccccc3)ccc2c1OCC | 24 | -1 | -2 | 0 | -2 | · | · | ·
COc1ccc(CNC(N)=O)cc1OC | 1 | 0 | -2 | -1 | 1 | · | · | ·
COCCNC(=O)C[C@@H]1CC[C@@H]2[C@H](COc3ccc(NC(=O)Nc4cccc(F)c4)cc3C(=O)N2C)O1 | · | 45* | · | · | · | ? | i | 9
CCCCn1c(NS(=O)(=O)c2ccc(C)cc2)c(C(=O)OCC)c2nc3ccccc3nc21 | 16 | 0 | 8 | -3 | -2 | · | · | ·
COc1ccc2c(c1)c(C(=O)CN1CCC3(CC1)OCCO3)c(C)n2Cc1ccccc1 | 2 | 59* | 9 | -5 | -1 | -6 | -8 | -10
COc1ccc(NC(=O)c2cnc(C)cn2)cc1-n1cnnn1 | 4 | 51* | 9 | -4 | -4 | -7 | 32 | 8
CCC(Sc1nc2ccsc2c(=O)n1Cc1ccc(C(=O)O)cc1)C(=O)Nc1cccc(OC)c1 (configuration not stated) | -1 | 75* | -9 | · | -4 | -6 | -11 | -1
CO[C@@H]1CC[C@H]2CCOc3ccc(C#N)cc3C(=O)N(C)[C@H](C)C(=O)N(C)C[C@H]1O2 | · | 0 | · | · | · | · | · | ·
Cc1cc(/C=C(/C#N)C(=O)Nc2ccccc2)c(C)n1-c1cccnc1 | 0 | 55* | 29 | 3 | -5 | -7 | 6 | -1
Cc1ccc(Cc2c(C)nc3nc(SCC(=O)NCCCN4CCCCC4)nn3c2C)cc1 | 2 | 54* | -7 | 1 | 1 | -2 | -12 | 10
Cc1coc2cc3oc(=O)ccc3cc12 | 3 | 1 | -1 | -2 | · | · | · | ·
COc1cccc(S(=O)(=O)N[C@@H]2C=C[C@H](CC(=O)NC3Cc4ccccc4C3)O[C@H]2CO)c1 | · | -1 | · | · | · | · | · | ·
N#C/C(=C/c1ccc(Br)o1)C(N)=S | · | · | · | -3 | · | · | · | ·
C=CCn1c(SCc2c(C(=O)OC)sc(N)c2C(=O)OC)nnc1-c1ccc(Br)cc1 | 4 | 59* | 22 | 2 | -1 | 9 | 7 | 1
CCOc1ccc2oc(C(=O)OCC(=O)NC(=O)NC3CCCC3)c(C)c2c1 | 18 | · | 10 | -3 | -1 | · | · | ·
O=C(COc1ccc2ccc(=O)oc2c1)Nc1cccnc1 | 15 | 49* | 13 | -3 | -1 | -9 | -7 | -4
COc1cccc(-c2ccc3c(c2)[C@H]2[C@H](CCN2C(=O)C2CCC2)[C@@H](CO)N3)c1 | · | 60* | · | · | · | -10 | i | -2
